Compound activity deposited in PubChem by several laboratories.
In the library only some 12% were active in any assay of this set; here they are far more common.
L major viab: reduces viability of Leishmania major promastigotes. resazurin fluorescence viability. inhibition, % at 10 µM. 200,000 compounds, 9% hits. AID 1063; in the data active = inhibition above about 50%;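 also: promastigotes grown with compound for 44 hours at 28 °C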
WT yeast gro inh: growth inhibition of WT yeast, mitochondrial fusion screen. 190,000 compounds, 2.1% hits. inhibition, % at 10 µM. AID 1362. mitochondrial fusion phenotypic screen, WT strain; in the data active = inhibition above about 58%; tested in S. cerevisiae
Calpain2 inh: inhibitors of pig calpain II; purified calpain II, fluorogenic peptide substrate, 30 min; inhibition, % at 16 µM; 220,000 compounds, 0.37% hits;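 active = inhibition above about 50%, limit read from the data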
ROMK mod: human ROMK K+ channel modulation, primary screen; P48048; Tet-inducible ROMK, thallium flux fluorescence; actives lie on both sides; B-score at 10 µM; 130,000 compounds, 2% hits;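 active = signal ratio slope over the read window, or its plate-corrected B-score, at least 3 SD from the plate mean, either direction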;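 also: B-score of the F/F0 ratio slope over 7 to 12 s after thallium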
Target sequence (P48048 whole entry, looked up): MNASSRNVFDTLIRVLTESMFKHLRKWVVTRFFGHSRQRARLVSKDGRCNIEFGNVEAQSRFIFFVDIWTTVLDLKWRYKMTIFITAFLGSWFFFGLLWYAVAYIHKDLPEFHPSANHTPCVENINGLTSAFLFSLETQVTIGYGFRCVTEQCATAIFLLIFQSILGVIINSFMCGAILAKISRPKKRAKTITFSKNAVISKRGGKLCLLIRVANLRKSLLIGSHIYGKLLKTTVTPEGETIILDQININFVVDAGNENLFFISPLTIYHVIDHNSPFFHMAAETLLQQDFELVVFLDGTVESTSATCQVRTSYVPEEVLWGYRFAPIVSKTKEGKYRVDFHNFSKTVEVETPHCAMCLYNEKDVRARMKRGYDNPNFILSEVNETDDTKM
KCC2 mod: modulates chloride dependent transport by human KCC2 | AID 1456 | 190,000 compounds, 2.2% hits | B-score of Tl+ flux slope (higher = more flux/activation; lower = inhibition) at 10 µM | KCC2 cells, thallium flux FluoZin-2 fluorescence;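 active = thallium flux slope and its plate-corrected score both differing from the plate sample mean at a set confidence after two filtering rounds, in either direction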;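 also: slope of fluorescence scaled to starting intensity during 10 to 20 s after thallium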
KCC2 secondary: KCC2 (human) modulation, secondary assay | normalised thallium flux (F/F0 slope) at 10 µM | shares compounds with KCC2 mod | 3,700 compounds, 15% hits | HEK293-KCC2, thallium flux, FluoZin2 fluorescence; hits give high values;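 active = thallium flux slope above the same plate's solvent-only control mean plus 3 SD; inconclusive = the two replicate wells disagree; inactive = no significant difference from solvent-only control wells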
KCC2 bumet counter: bumetanide-insensitive thallium flux in KCC2 cells with ouabain, counter-screen | shares compounds with KCC2 mod | HEK293-KCC2 + bumetanide/ouabain, thallium flux FluoZin2; hits give high values | normalized thallium flux at 10 µM | 3,700 compounds, 49% hits;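 active = thallium entry rate above the same plate's blocked-transporter control wells by more than 3 SD; inconclusive = the two repeat wells disagree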;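 also: raw slope of fluorescence over initial fluorescence between 10 and 20 s after thallium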
KCC2 sec2: confirmation of human KCC2 transport modulators. AID 1715. HEK293-KCC2, thallium flux FluoZin2 fluorescence; actives lie on both sides; F/F0 rise rate, 10–20 s post-thallium. normalized thallium flux at 10 µM. 3,700 compounds, 23% hits. shares compounds with KCC2 mod;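 active = thallium flux slope more than 3 SD above or below the plate's solvent-only control mean, mostly below; inconclusive = the two repeat wells disagreed; inactive = no significant shift from solvent-only controls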
HEK counter1: counter-screen for KCC2 modulators: effect in parental HEK293 cells. shares compounds with KCC2 mod. thallium flux FluoZin2, ouabain; baseline-ratio fluorescence slope, 10–20 s after thallium. thallium flux rate (normalised fluorescence) at 10 µM. 3,700 compounds, 46% hits;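 active = thallium flux rate significantly above the same plate's solvent-only control wells, beyond their mean plus 3 SD; inconclusive = the two replicate wells gave conflicting results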
KCC2 ouabain: confirmation of human KCC2 modulators with ouabain. shares compounds with KCC2 mod. HEK293-KCC2, thallium flux FluoZin2 fluorescence; bidirectional: low = inhibitor, high = activator. raw Tl+ flux slope (below DMSO = inhibition, above = activation) at 10 µM. 3,700 compounds, 48% hits. AID 1717;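 active = thallium flux slope beyond 3 SD from same-plate DMSO control mean in most replicates, usually higher, sometimes lower; inconclusive = repeat tests gave conflicting results; inactive = no significant difference from controls in most replicates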;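 also: slope of initial-normalized fluorescence between seconds 10 and 20 after thallium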
HEK counter2: acts in parental HEK cells, second KCC2 counter-screen; shares compounds with KCC2 mod; AID 1718; thallium flux slope at 10 µM; 3,700 compounds, 33% hits; HEK293 parental, thallium flux FluoZin-2 fluorescence slope;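 active = thallium flux slope above the same plate's solvent-control mean plus 3 SD in both duplicate wells; inconclusive = duplicate wells that disagreed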;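 also: run without ouabain in cells lacking the KCC2 cotransporter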
Of the large screens only hits and unclear results are named; the others gave an inactive call (follow-up assays come after a bar, where shown).

O=C(NC1CCCCC1)C1CCN(S(=O)(=O)c2cccs2)CC1	none (no result: KCC2 mod)
CCOC(=O)c1sc2nc(Cc3ccc(Cl)cc3)[nH]c(=S)c2c1C	KCC2 mod 79.1 | KCC2 secondary 0.0248 | KCC2 bumet counter 0.119 | KCC2 sec2 0.0379 | HEK counter1 0.0522 | KCC2 ouabain 0.0759 | HEK counter2 0.0262
CCc1nc2c(c(=O)[nH]1)C1(CCCC1)Cc1ccccc1-2	none (no result: KCC2 mod) | KCC2 secondary inactive | KCC2 bumet counter inactive | KCC2 sec2 inactive | HEK counter1 inactive | KCC2 ouabain inactive | HEK counter2 inactive
COC(=O)C1=C(Nc2ccccc2NS(=O)(=O)c2ccc(C(F)(F)F)cc2Cl)CSC1	KCC2 mod 5.53 (no result: L major viab, WT yeast gro inh) | KCC2 secondary inactive | KCC2 bumet counter 0.0114 | KCC2 sec2 inactive | HEK counter1 0.0121 | KCC2 ouabain inconclusive | HEK counter2 0.012
NC1=NC(c2ccccc2)=NC1(NC(=O)c1ccccc1)C(Cl)Cl (configuration not stated)	none (no result: L major viab, WT yeast gro inh, ROMK mod)
C=C(C)CNC(=S)N=Nc1c(O)[nH]c2ccc([N+](=O)[O-])cc12	L major viab 78, KCC2 mod 14 | KCC2 secondary inactive | KCC2 bumet counter 0.021 | KCC2 sec2 inactive | HEK counter1 0.024 | KCC2 ouabain 0.027 | HEK counter2 0.014
Cc1ccc(-c2ccc(/C=N/NC(=O)c3ccccc3O)o2)cc1	KCC2 mod 61 (no result: L major viab, WT yeast gro inh) | KCC2 secondary 0.02 | KCC2 bumet counter 0.079 | KCC2 sec2 inactive | HEK counter1 0.041 | KCC2 ouabain 0.057 | HEK counter2 0.015
COc1cc(C2C(C#N)=C(N)Oc3n[nH]c(-c4cccnc4)c32)cc(Br)c1O (configuration not stated)	none
C#CCNC(=O)C1=C[C@@H](c2csc3ccccc23)C[C@@H](OCc2ccc(CO)cc2)O1	none (no result: ROMK mod)
CCc1onc(C)c1C(=O)O	none
CC(C)Cn1c(-c2csc(C(C)C)c2)n[nH]c1=S	WT yeast gro inh 66.7, Calpain2 inh 54.1, KCC2 mod 21 | KCC2 secondary 0.0152 | KCC2 bumet counter 0.0801 | KCC2 sec2 inactive | HEK counter1 0.0315 | KCC2 ouabain 0.0559 | HEK counter2 0.0122
COc1ccc(-c2noc(=O)n2CC(=O)N2CCC(Cc3ccccc3)CC2)cc1	L major viab 95.9, KCC2 mod -4.73 | KCC2 secondary inactive | KCC2 bumet counter 0.00326 | KCC2 sec2 0.0226 | HEK counter1 0.00521 | KCC2 ouabain 0.0131 | HEK counter2 0.00751
O=C(c1ccc(Cl)cc1)C1CCCN(Cc2cccn2-c2ccccn2)C1 (configuration not stated)	none (no result: ROMK mod)
Nc1nonc1-c1nc2ccccc2n1CC(=O)Nc1ccccc1	none (no result: L major viab, WT yeast gro inh, ROMK mod)
Cc1nn(-c2ccccc2)c(Cl)c1C(=O)NCC(C)C	none (no result: ROMK mod)
CCOC(=O)CSc1nnc(Cc2ccccc2)n1-c1ccc(C)cc1	none (no result: ROMK mod)
O=C(OCC(=O)N1CCN(C(=O)c2ccco2)CC1)c1sc2ccccc2c1Cl	KCC2 mod -4 (no result: ROMK mod) | KCC2 secondary inactive | KCC2 bumet counter inconclusive | KCC2 sec2 inconclusive | HEK counter1 inactive | KCC2 ouabain inactive | HEK counter2 inactive
c1cncc(-c2nnc(SCc3cccc4ccccc34)o2)c1	KCC2 mod -4.3 (no result: ROMK mod) | KCC2 secondary inactive | KCC2 bumet counter inactive | KCC2 sec2 inactive | HEK counter1 inactive | KCC2 ouabain inactive | HEK counter2 inactive
